Consider 94 molecules from PubChem BioAssay AID2073 (Sanford-Burnham Center for Chemical Genomics, 2009).

This test concerns the target Voltage-dependent N-type calcium channel subunit alpha-1B (Homo sapiens) (UniProt Q00975). In words: inhibitors of Mint1-CaV2.2 protein interaction, biochemical, HTRF (AID 2073). The settings on record: at 20 µM, stronger effect = higher value. Background: TR-FRET usually uses a lanthanide donor and a delayed reading to cut background.
[1] abbreviates: measured here: average of repeat tests.

Out of some 290,000 compounds screened, about 570 (0.2%) were called active. Roughly 1% stayed inconclusive and do not appear here. Rule as the data show it: active = inhibition mostly above about 51% (no sharp cut-off); inconclusive = no clear call, values can overlap the other calls; inactive = mostly below about 53%. The list comes from a sample in which actives are over-represented; it also holds similar structures and randomly drawn compounds.

Voltage-dependent N-type calcium channel subunit alpha-1B (Homo sapiens), sequence (Q00975 whole entry, looked up): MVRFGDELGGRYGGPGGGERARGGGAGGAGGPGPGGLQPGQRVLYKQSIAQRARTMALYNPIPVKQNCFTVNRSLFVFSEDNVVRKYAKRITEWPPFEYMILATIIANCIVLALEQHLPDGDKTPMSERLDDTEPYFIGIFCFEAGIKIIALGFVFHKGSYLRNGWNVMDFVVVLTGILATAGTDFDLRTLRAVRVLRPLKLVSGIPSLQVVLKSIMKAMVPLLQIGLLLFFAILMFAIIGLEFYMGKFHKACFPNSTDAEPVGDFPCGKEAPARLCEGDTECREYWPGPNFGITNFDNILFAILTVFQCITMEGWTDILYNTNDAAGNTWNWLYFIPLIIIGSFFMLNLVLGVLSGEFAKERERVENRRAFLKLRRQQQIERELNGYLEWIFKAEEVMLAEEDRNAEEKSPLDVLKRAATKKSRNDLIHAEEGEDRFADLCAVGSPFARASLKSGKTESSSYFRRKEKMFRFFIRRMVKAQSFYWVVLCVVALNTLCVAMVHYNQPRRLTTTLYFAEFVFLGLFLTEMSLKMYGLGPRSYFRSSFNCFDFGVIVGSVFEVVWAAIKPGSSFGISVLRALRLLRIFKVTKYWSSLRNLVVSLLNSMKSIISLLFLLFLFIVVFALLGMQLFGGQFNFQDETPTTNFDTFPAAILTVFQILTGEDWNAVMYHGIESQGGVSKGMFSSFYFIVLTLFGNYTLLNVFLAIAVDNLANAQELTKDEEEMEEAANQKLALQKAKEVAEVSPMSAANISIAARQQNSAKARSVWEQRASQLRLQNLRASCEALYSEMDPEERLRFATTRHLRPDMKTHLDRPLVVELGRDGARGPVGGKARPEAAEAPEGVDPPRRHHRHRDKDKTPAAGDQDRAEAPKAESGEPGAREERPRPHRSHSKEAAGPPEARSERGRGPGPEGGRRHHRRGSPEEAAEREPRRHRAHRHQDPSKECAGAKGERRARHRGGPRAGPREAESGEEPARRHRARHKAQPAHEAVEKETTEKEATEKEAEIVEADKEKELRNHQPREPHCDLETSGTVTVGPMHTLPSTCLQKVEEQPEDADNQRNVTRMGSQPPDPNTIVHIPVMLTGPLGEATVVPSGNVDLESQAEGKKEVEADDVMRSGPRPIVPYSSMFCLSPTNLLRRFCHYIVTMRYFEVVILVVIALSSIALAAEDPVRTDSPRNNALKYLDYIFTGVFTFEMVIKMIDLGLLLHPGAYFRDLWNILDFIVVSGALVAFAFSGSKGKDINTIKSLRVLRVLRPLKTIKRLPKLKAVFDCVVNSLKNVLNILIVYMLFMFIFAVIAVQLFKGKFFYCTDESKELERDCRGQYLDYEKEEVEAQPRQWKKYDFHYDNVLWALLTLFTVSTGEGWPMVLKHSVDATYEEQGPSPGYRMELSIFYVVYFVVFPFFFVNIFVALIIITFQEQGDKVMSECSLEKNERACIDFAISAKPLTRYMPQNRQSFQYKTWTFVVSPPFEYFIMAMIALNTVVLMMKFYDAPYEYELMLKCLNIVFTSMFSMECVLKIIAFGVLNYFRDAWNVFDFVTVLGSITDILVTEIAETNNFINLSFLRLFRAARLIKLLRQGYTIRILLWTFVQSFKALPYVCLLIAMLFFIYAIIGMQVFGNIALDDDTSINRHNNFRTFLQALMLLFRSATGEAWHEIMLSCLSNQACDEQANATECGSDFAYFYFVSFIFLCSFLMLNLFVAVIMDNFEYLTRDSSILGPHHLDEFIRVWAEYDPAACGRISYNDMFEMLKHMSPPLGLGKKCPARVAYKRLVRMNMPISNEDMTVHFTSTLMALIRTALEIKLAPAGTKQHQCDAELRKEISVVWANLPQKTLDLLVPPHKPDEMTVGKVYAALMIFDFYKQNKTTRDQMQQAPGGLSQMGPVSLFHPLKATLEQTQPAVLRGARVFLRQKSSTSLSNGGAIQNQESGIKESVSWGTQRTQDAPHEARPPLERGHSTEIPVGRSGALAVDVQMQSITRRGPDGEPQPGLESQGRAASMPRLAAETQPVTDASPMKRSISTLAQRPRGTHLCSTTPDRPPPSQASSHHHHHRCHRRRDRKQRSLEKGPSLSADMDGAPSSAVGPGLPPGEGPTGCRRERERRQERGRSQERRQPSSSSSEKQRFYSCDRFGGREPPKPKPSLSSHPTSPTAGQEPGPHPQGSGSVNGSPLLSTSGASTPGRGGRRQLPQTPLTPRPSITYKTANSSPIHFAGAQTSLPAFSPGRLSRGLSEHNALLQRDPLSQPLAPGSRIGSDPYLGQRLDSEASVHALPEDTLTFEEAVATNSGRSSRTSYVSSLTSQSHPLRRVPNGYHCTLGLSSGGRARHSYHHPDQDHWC

For `CC1=CC(=C(C#N)C#N)C=C(C)N1Cc1ccccc1`, the inhibition (usually the change of the read-out against control, counted positive when it falls) was -8.3% (inactive).

For the molecule `CC(=O)Oc1cc(O)c2c(c1)OC(c1ccc(OC(C)=O)c(OC(C)=O)c1)C(OC(C)=O)C2=O` (stereo unspecified), the inhibition was 8.9% (inactive).

In the case of `Cc1cc(C(=O)COc2cccnc2[N+](=O)[O-])c(C)n1Cc1cccs1`, the inhibition was 34% (inactive).

For `COCC(=O)NNC(=O)c1ccccc1OC`, the inhibition was -3.5% (inactive).

For the molecule `CC1=NN(c2ccc(C)cc2)C(=O)/C1=C/c1ccc(-c2cc([N+](=O)[O-])ccc2O)o1`, the inhibition is 44.4% (inactive).

In the case of `Cc1cc(C)c2nc(-c3ccccn3)cc(C(=O)Nc3ccc(S(=O)(=O)Nc4cc(C)on4)cc3)c2c1`, the inhibition is 39.7% (inactive).

Regarding `CCc1nnc(N/N=C/c2c(Cl)cccc2Cl)n1N`, the inhibition is -7.9% (inactive).

Take `O=C(O)C1CCC(N2C(=O)C3CCCCC3C2=O)CC1` (stereo unspecified): the inhibition is -2.9% (inactive).

`COc1ccc2c(C(=O)CN3CCSCC3)c[nH]c2c1`: the inhibition was 25.2% (inactive).

Consider `CCOC(=O)c1cc2c(=O)n3ccccc3nc2n(Cc2ccco2)c1=NC(=O)c1ccc(OC)cc1OC`, for which the inhibition was 66.1% (active).

Regarding `Cc1[nH][nH]c(=O)c1C(c1ccc(-c2ccc(Cl)cc2Cl)o1)c1c(C)[nH][nH]c1=O`, the inhibition is 2% (inactive).

For the molecule `COc1cc(CNc2ccc3[nH]c(=O)[nH]c3c2)cc(Cl)c1OCC(=O)NC(C)(C)C`, the inhibition was 51.8% (active).

Turning to `S=C(NCc1cccnc1)NCc1cccnc1`, the inhibition was -3.7% (inactive).

Consider `COc1ccccc1NC(=O)c1c(NC(=O)CCC(=O)O)sc2c1CCCCC2`, for which the inhibition is 25% (inactive).

In the case of `Cc1cc(C)c2nc(NC(=O)c3cccc(S(=O)(=O)N4CCc5ccccc54)c3)sc2c1`, the inhibition is 6.3% (inactive).

With `COc1cc(N=c2ssnc2Cl)c(OC)cc1Cl`, the inhibition is 46.5% (inactive).

As for `O=C1N=C(N2CCN(c3ccccc3)CC2)S/C1=C/c1ccco1`, the inhibition is -5% (inactive).

For `COc1ccccc1CNc1cc(CSc2ccc(Cl)cc2)nc(C)n1`, the inhibition is -1.5% (inactive).

With `Cc1cccc2sc(NC(=O)c3cccc(S(=O)(=O)N4CCc5ccccc54)c3)nc12`, the inhibition was 68.3% (active).

`COc1cc(OC)cc(C(=O)OCC(=O)NC(C)CCc2ccccc2)c1` (stereo unspecified): the inhibition is 34.5% (inactive).

As for `Cc1ccc(Nc2nc(=O)c3cccnc3s2)cc1`, the inhibition is 2.2% (inactive).

Regarding `CCOc1ccccc1-c1c2cc(O)c(=O)cc-2oc2cc(O)c(O)cc12`, the inhibition was 24.8% (inactive).

As for `Cc1ccc(-c2cnn(-c3cccc([N+](=O)[O-])c3)c2N)cc1`, the inhibition is 22.4% (inactive).

As for `Cc1ccc(NC(=O)Cn2sc3nc(C)cc(C)c3c2=O)c(Cl)c1`, the inhibition is 70.3% (active).

On to `CC(C)(C)SCCNC(=O)CN1C(=O)c2cccc3cccc1c23`, for which the inhibition was 35.7% (inactive).

As for `O=C(O)Cn1nnnc1-c1ccc(F)cc1`, the inhibition is 0% (inactive).

In the case of `CC(NC(=O)C1CCCN(C(=O)N(C)C)C1)c1ccccc1` (stereo unspecified), the inhibition is 0.8% (inactive).

As for `O=Cc1cnc(N2CCOCC2)nc1`, the inhibition was 6.2% (inactive).

Regarding `Cn1c(=O)c(C(=O)COC(=O)c2cc(-c3ccco3)nc3ccccc23)c(N)n(Cc2ccccc2)c1=O`, the inhibition is 55.8% (active).

For the molecule `CCOC(=O)C1CCN(C(=O)CN(c2ccc3c(c2)OCCO3)S(C)(=O)=O)CC1`, the inhibition is -9.6% (inactive).

Turning to `O=C(CNC(=O)c1ccc(Cl)cc1)N/N=C/C=C/c1ccccc1`, the inhibition is 2.8% (inactive).

`CCOC(=O)c1sc2nc3c(SCCC#N)cc(C(=O)c4cc(F)ccc4O)cn3c(=O)c2c1C`: the inhibition was 43.6% (inactive).

Consider `O=S(=O)(c1ccc(F)c(F)c1)N1CCCc2ccccc21`, for which the inhibition is -1.2% (inactive).

As to `CNc1ccc(Br)cc(C(=O)/C=C/c2ccc(Cl)cc2Cl)c1=O`, the inhibition is 52.7% (active).

`Cn1c(/C=C/c2cccc([N+](=O)[O-])c2)nc2ccccc2c1=O`: the inhibition is -20.2% (inactive).

As for `COc1ccc2oc(=Nc3ccccc3)c(-c3nc4ccccc4[nH]3)cc2c1`, the inhibition is 37.9% (inactive).

In the case of `O=C(Nc1ccc(N2CCOCC2)cc1)Nc1ccc2nc(-c3ccco3)c(-c3ccco3)nc2c1`, the inhibition is 48.8% (inactive).

`COc1cc2c(cc1NC(=O)C(C)OC(=O)c1ccc(S(=O)(=O)Nc3ccccc3Cl)cc1)oc1ccccc12` (stereo unspecified): the inhibition is 56.6% (active).

Turning to `CCOc1cccc2sc(Nc3nc4ccc(NC(C)=O)cc4s3)nc12`, the inhibition was 28.4% (inactive).

Consider `CCC1Oc2ccc(C)cc2N(CC(=O)N(Cc2cccnc2)Cc2cccc(F)c2)C1=O` (stereo unspecified), for which the inhibition is -3.3% (inactive).

Take `Cc1sc(NC(=O)CN(Cc2ccc(F)cc2)C(=O)C(C)C)c(C(N)=O)c1C`: the inhibition was -9.6% (inactive).

In the case of `Cc1ccc(C(=O)NCCc2nnc3ccc(SCC(=O)Nc4c(C)cc(C)cc4C)nn23)cc1`, the inhibition is 8.7% (inactive).

For `CCOC(=O)C1=C(O)c2ccccc2C(=O)/C1=C\c1ccc(C)cc1`, the inhibition is 49.4% (inactive).

Turning to `O=C(CC1C(=O)NCCN1Cc1cccc(F)c1)NCCCOc1cccnc1` (stereo unspecified), the inhibition was 0.9% (inactive).

As for `COc1ccc(CN(CC(=O)NC(C)C)C(=O)CCC(=O)Nc2nccs2)cc1`, the inhibition is 9.7% (inactive).

Regarding `Cn1cnnc1SCC(=O)Nc1sccc1C#N`, the inhibition was 2.2% (inactive).

As for `O=C(Nc1ccc2nc(-c3ccco3)c(-c3ccco3)nc2c1)N1CCN(c2ccccn2)CC1`, the inhibition was 84.9% (active).

For `Cc1ccc(C(=O)c2ccccc2C(=O)OCC(=O)NC(C)(C)C)cc1`, the inhibition was -3.7% (inactive).

In the case of `NC(=O)c1ccccc1NC(=O)CN1CCOCC1`, the inhibition was -0.5% (inactive).

With `Cc1nc2ccc(S(=O)(=O)NCC(=O)NCc3ccc4c(c3)OCO4)cc2s1`, the inhibition was 15.2% (inactive).

Regarding `O=C(N/N=C/c1cccc([N+](=O)[O-])c1)c1cc(-c2ccc3c(c2)OCO3)n[nH]1`, the inhibition is 3.3% (inactive).

`c1ccc2c(c1)CCN(c1nc3ccccc3n3cnnc13)C2`: the inhibition was 3.9% (inactive).

As for `Cc1ccc(OCC(=O)N/N=C/C=C/c2ccco2)cc1C`, the inhibition is 55.3% (active).

`Nc1nc2c(s1)CCc1ccccc1-2`: the inhibition is -30.6% (inactive).

For `N#CC1=C(N)Nc2ncnn2C1c1ccc([N+](=O)[O-])cc1` (stereo unspecified), the inhibition is -11.4% (inactive).

With `CCC(=O)N1CC2(C)CN(C(=O)CC)CC(C)(C1)C2`, the inhibition is -2.6% (inactive).

Turning to `O=C(COC(=O)c1ccc(NS(=O)(=O)c2cccs2)cc1)NCc1ccco1`, the inhibition is 59.4% (active).

Regarding `CNC(=O)c1c(C)[nH]c(=S)c(C#N)c1-c1ccco1`, the inhibition was -35.6% (inactive).

In the case of `CC(=O)Nc1ccc(NC(=O)c2cc(-c3cc(C)c(C)cc3O)n[nH]2)cc1`, the inhibition was -5.1% (inactive).

With `OCCN(CCO)c1ncnc2c1sc1nc(N3CCOCC3)c3c(c12)CCCC3`, the inhibition is 16.9% (inactive).

Take `Clc1ccc(N=c2ssnc2Cl)cc1`: the inhibition is -17.4% (inactive).

Take `FC(F)(F)c1ccccc1Nc1nccs1`: the inhibition was -8.5% (inactive).

For `O=C(c1cccs1)N1CCN=C1SCc1cccnc1`, the inhibition was -1.3% (inactive).

As to `O=C(O)/C=C/C(=O)NCc1csc2ccccc12`, the inhibition is -5% (inactive).

In the case of `Cc1ccccc1OCC(=O)N/N=C/c1ccc([N+](=O)[O-])o1`, the inhibition was 6.4% (inactive).

For `Cc1ccc(N=Cc2nc(-c3ccc(C)cc3)oc2O)cc1`, the inhibition is 17.5% (inactive).

Turning to `COc1ccc(N2CSC3=C(C#N)C(c4cc(OC)ccc4OC)CC(=O)N3C2)c(OC)c1` (stereo unspecified), the inhibition was 69.2% (active).

On to `Cc1ccc(/C(C#N)=C\c2ccc(N3CCOCC3)o2)cc1`, for which the inhibition is 43.4% (inactive).

With `O=C1N=C(N2CCN(c3ccccc3)CC2)S/C1=C\c1ccco1`, the inhibition was 37.7% (inactive).

Take `Cn1c(=O)c2c(n3cnnc13)-c1ccccc1CC21CCCC1`: the inhibition is 3.5% (inactive).

Regarding `Cc1ccc(N=C2NC(=O)/C(=C/C=C/c3ccco3)S2)cc1`, the inhibition was 36.2% (inactive).

In the case of `CCOC(=O)c1c(O)cc(C)cc1Nc1ccccc1`, the inhibition is 14.3% (inactive).

`CC(=O)Nc1ccc(C(=O)Nc2ccc(S(=O)(=O)N3CCOCC3)cc2)cc1`: the inhibition is -1.1% (inactive).

In the case of `Cc1cccc(C(=O)O)c1NC(=O)Cc1cccc2ccccc12`, the inhibition was 9.3% (inactive).

`COc1ccc(CCc2nnc(CCC(=O)NCc3ccc4ncccc4c3)o2)cc1`: the inhibition was -2.5% (inactive).

`CCOC(=O)c1c(N2C(=O)C=CC2=O)sc(C)c1C`: the inhibition was 65.5% (active).

Regarding `O=S(=O)(Nc1cc(Sc2ncn[nH]2)c(O)c2ccccc12)c1ccccc1`, the inhibition was 56.7% (inactive). The inhibition under setting [1] is -21.5%.

For the molecule `COc1cccc(C2CC(=O)N3CN(c4cccc(Cl)c4C)CSC3=C2C#N)c1OC` (stereo unspecified), the inhibition is 73.5% (active).

As to `O=C(CCl)Nc1nc(-c2ccco2)c(-c2ccco2)s1`, the inhibition was 66% (active).

On to `CCOc1ccc(S(=O)(=O)NCc2cccnc2)cc1C(C)C`, for which the inhibition was 1.4% (inactive).

Consider `Cc1nn(CC(=O)NCC2CCCO2)c(C)c1[N+](=O)[O-]` (stereo unspecified), for which the inhibition is 5.2% (inactive).

`COc1ccc(C2C(Oc3ccccc3)C(=O)N2c2cc(C)ccc2C)cc1OC` (stereo unspecified): the inhibition is -3.8% (inactive).

Turning to `CCN(CC)c1ccc(/C=N/NC(=O)c2c(Cl)c(C)nn2C)cc1`, the inhibition is 10.2% (inactive).

Turning to `O=C(CCCSc1ccccc1)Nc1nc(-c2ccco2)c(-c2ccco2)s1`, the inhibition is 71.8% (inactive). Further, under setting [1], the inhibition was -7.2%.

`COC(=O)c1c(NC(=O)COC(=O)c2ccc(NC(=O)CC#N)cc2)sc2c1CCCCC2`: the inhibition was 78.4% (active).

Take `Cc1cc(-c2cc(C(=O)O)c3ccccc3n2)c(C)s1`: the inhibition was 9.2% (inactive).

For the molecule `Cc1oc(-c2ccccc2Cl)nc1CS(=O)CC(=O)NCc1ccco1` (stereo unspecified), the inhibition was 19.1% (inactive).

In the case of `O=c1cc2oc3cc(O)c(O)cc3c(-c3ccccc3[N+](=O)[O-])c-2cc1O`, the inhibition is 15.9% (inactive).

On to `O=C(Nc1cccc(S(=O)(=O)NC2=NCCCCC2)c1)c1cc(-c2ccco2)nc2ccccc12`, for which the inhibition was 40.5% (inactive).

Turning to `CCOc1ccc(/C=c2\sc3nc(-c4ccco4)nn3c2=O)cc1OCC`, the inhibition was 31.7% (inactive).

For `N=C1C(c2nc3ccccc3s2)=C(O)CN1NC(=O)c1c[nH]c2ccccc12`, the inhibition is 53.4% (active).

For the molecule `CC(C)Oc1ccc(/C=C(\NC(=O)/C=C/c2ccco2)C(=O)NCCc2nc3ccccc3[nH]2)cc1`, the inhibition was 9.4% (inactive).

Regarding `N#Cc1c(C(F)(F)F)cc(C2CC2)[nH]c1=O`, the inhibition is 6.1% (inactive).

For the molecule `O=Cc1cccn1-c1cccnc1`, the inhibition is 8.9% (inactive).
